Compound activity (PubChem BioAssay)
The entries come from a sample that favours hits as a whole.
IMPase Li inh: IMPase inhibition in cells with lithium potentiation. CHO-M1 cells, IP1 TR-FRET (IP-One), carbachol + lithium. Potency, µM (highest dose often 59.4 µM), for inactives: at the top dose activity, negative = IMPase inhibition, actives largely listed as inhibitors. 210,000 tested, 0.35% active;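 note: IP1 builds up when IMPase is blocked and the TR-FRET signal falls; potency is the fitted concentration of half-maximal effect; plate controls were basal vehicle for no effect and high inhibitor control for full effect; nearly all actives have a fitted effect of over 50% in size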
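Steps: plate 2000 CHO-M1 cells per well and culture 16–30 h; add compound and lithium; incubate 30 min, 37C; add d2-IP1 tracer and Eu cryptate anti-IP1 antibody in lysis buffer; read after 10 min at room temperature.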
IMPase cell inh: membrane-permeable compound that blocks inositol monophosphatase | CHO-M1 cells, IP1 accumulation, HTRF TR-FRET ratio | 120,000 tested, under 10 active | inhibition (IP1 accumulation), % at 46.1 µM | P97697; active = well fitted curve in the direction sought with a large enough effect in the signal ratio, not every such curve was filed as active; inconclusive = small, poorly fitted or top-dose-only effect, or a change in a side signal; inactive = no such curve, though single readings can be large or run the other way; the % refers to the signal ratio;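 note: cells stimulated with carbachol in lithium chloride buffer; plate controls were DMSO basal wells for no effect and reference inhibitor wells for full effect; higher means more IMPase inhibition seen as more IP1 and lower FRET ratio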
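Seeded CHO-M1 cells were dosed with compound at up to 46 uM, stimulated with carbachol for 30 min, then lysed in IP-One detection reagents. Higher IP1 lowers the TR-FRET signal.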
ALOX12 inhib: blocks human 12-lipoxygenase activity. P18054. purified 12-hLO, xylenol orange hydroperoxide absorbance. Potency, µM (top dose mostly 57.1 µM), without a hit: at the highest dose activity change, negative = inhibition, actives largely listed as inhibitors. 150,000 tested, 0.12% active. AID 1452; note: potency is the fitted concentration of half-maximal effect; nearly all actives have a fitted effect of over 55% in size
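Hydroperoxide output read as Fe(III)-xylenol orange absorbance, 573-to-405 nm ratio, after 30 min reaction with 40 uM arachidonic acid. Enzyme: 150 nM purified human 12hLO, 15 min compound preincubation; 25 mM Hepes pH 7.0, room temperature.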
PNC inhibitor: blocks assembly of the perinucleolar compartment; PC3M PTB-GFP, PNC prevalence imaging, 16 h; hits give low values; activity change (PNC), negative = inhibition, % at 10 µM; 140,000 tested, 3.1% active;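 active = readout at or below -70, meaning at least 70% loss of cells showing the perinucleolar compartment, a nuclear body marking cancer cells; inconclusive = readout between -30 and a set limit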;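 note: plate controls were DMSO wells for no effect and camptothecin positive control wells for full effect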
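Compounds are pinned in duplicate onto adhered PC3M cells stably expressing GFP-tagged PTB and incubated 16 h at 37 C. Cells are then fixed, nuclei stained with Hoechst, and PNC-positive cells counted.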
15-hLO-2 inh: 15-hLO-2 (ALOX15B) enzyme inhibition. O15296. purified 15hLO-2, xylenol orange hydroperoxide absorbance. Potency, µM (series often up to 57.1 µM), for inactives: top-dose activity change, negative = inhibition, hits mostly inhibitors. 110,000 tested, 0.56% active. AID 881; note: potency is the fitted concentration of half-maximal effect; nearly all actives have a fitted effect of over 60% in size
Target sequence (O15296 whole entry, looked up): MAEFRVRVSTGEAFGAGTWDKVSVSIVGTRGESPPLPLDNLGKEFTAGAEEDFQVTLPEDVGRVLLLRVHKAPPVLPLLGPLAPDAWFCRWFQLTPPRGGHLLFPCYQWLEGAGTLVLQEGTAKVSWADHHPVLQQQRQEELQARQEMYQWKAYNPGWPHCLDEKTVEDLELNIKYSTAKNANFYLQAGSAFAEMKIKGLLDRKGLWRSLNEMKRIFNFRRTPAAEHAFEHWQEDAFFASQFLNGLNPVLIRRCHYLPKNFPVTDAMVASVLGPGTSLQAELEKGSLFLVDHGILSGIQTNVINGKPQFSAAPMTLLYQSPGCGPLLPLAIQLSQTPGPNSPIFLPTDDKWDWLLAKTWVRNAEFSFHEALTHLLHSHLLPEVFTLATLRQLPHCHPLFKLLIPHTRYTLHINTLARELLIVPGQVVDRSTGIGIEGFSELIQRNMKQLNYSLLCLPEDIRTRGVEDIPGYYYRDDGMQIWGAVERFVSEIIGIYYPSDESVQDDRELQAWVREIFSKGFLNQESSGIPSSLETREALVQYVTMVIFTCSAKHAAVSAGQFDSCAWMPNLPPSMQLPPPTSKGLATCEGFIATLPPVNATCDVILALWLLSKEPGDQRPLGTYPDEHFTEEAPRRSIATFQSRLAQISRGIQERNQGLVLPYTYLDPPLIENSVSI
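Purified human 15hLO-2 (50 nM) preincubated 15 min with compound, then 45 uM arachidonic acid for 90 min at RT in 25 mM Hepes pH 7.5, 0.01% Triton X-100. Hydroperoxide detected by Fe-xylenol orange; 573/405 nm absorbance ratio.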
The depositor's hits bear a star; u = inconclusive; x = no result given; [ ] = another dose, or the depositor's remark. Unless noted, calls come from the whole dose curve; as a rule, active = well fitted curve in the direction sought with a large enough effect; inconclusive = small, poorly fitted or top-dose-only effect, or another doubt; inactive = no such curve, though single readings can be large; an effect the other way counts as inactive or inconclusive. Unless noted, % is set by controls: 0 for no effect and ±100 for the full control effect.

SMILES	IMPase Li inh	IMPase cell inh	ALOX12 inhib	PNC inhibitor	15-hLO-2 inh
CC(=O)OC1CC2C(C)(C)C(O)CC[C@@]2(C)C2CC[C@@]3(C)C(c4ccoc4)OC(=O)C4OC43[C@]12C (stereo not given in full)	-9%	x	-1%	x	-5%
CC[C@H]1C(c2cccc(Cl)c2)=NN(c2ccccc2)[C@@H]1CO	22µM*	x	u	x	u
CCOc1ccc2nc(C)cc(C(=O)O)c2c1	-5%[38.3 µM]	6	3%	-5	-3%
CCOc1ccc2[nH]c(=O)c(CN(Cc3ccco3)Cc3nnnn3Cc3ccccc3)cc2c1	24%[38.3 µM]	9	-16%	-17	6%
COC(=O)C1Cc2c([nH]c3ccccc23)C(C)N1 (stereo not given)	1%	2	1%	-91*	3%
N[C@](CC1c2ccccc2Oc2ccccc21)(C(=O)O)[C@H]1C[C@@H]1C(=O)O	-2%	x	x	x	x
COC(=O)c1ccc(N)c(N=CC2=C(O)CC(C)(C)CC2=O)c1	0%	x	-6%	-109*	x
Clc1ccc(-n2nnnc2-c2ccccc2)cc1	-2%[38.3 µM]	0	4%	u	-3%
NC(N)=NC(N)=Nc1c(F)c(F)c(F)c(F)c1F	-1%	x	0%[11.4 µM]	x	-1%[11.4 µM]
Cc1ccc(C(=O)OCC(=O)c2c[nH]c3ccccc23)cc1	6%	x	0%	68	x
COc1ccc(-n2nnnc2-c2ccccc2)cc1	30%[38.3 µM]	3	8%	-83*	-1%
Cn1c(=O)c(-c2cccc(C#N)c2)nc2cnc(Oc3ccccc3)nc21	27%	x	x	x	-4%
COc1ccccc1N1CCN(CC2CN3C(=O)N(C)c4ccccc4C3=N2)CC1 (stereo not given)	22%	x	x	x	x
CC(C)c1ccc2c(c1)[C@H]1OCC[C@H]1[C@@H](c1cccs1)N2	9%	x	1%	-109*	x
COc1ccc(Cc2ccc3[nH]c(=O)cc(C)c3c2)cc1S(=O)(=O)O	-14%	x	-5%[11.4 µM]	x	-9%[11.4 µM]
Cn1c2ccccc2c2c3c(c4c5ccccc5n(CCC#N)c4c21)CNC3=O	3.5µM*	x	x	x	x
N[C@H](C(=O)O)c1ccc(C(=O)O)cc1	-9%	5	4%	x	20%
CN(C)c1ncc2nc(-c3ccc(F)cc3)c(=O)n(Cc3cccs3)c2n1	-3%	x	x	x	2%
NC(=O)c1ccccc1N/C=C/C(=O)c1cccs1	0%	3	1%	-94*	x
COCCn1c(=NC(=O)c2nc3ccccc3s2)sc2cc(S(C)(=O)=O)ccc21	22µM*	12	-1%	0	x
CCN(CC)S(=O)(=O)c1ccc(NC2CCCc3ccccc32)nc1 (stereo not given)	13%	9	-2%	-100*	x
S=C(NCCN1CCOCC1)N/N=C/c1c2ccccc2cc2ccccc12	29%[38.3 µM]	-1	-5%	-81*	u
COc1cccc(-c2ccc3ncnc(NCc4ccccc4)c3c2)c1	16%	x	x	x	62%
O=C(O)C[C@@H]1CCCc2ccccc2[C@H]1O	x	-2	-4%	x	-5%
COc1ccc(C(=O)N2CCC(C(=O)Nc3ccccc3OC)CC2)cc1	-8%	4	-2%	-85*	2%
SMILES	IMPase Li inh	IMPase cell inh	ALOX12 inhib	PNC inhibitor	15-hLO-2 inh
O=C(CC(SCCO)c1ccc2c(c1)OCO2)c1cccs1 (stereo not given)	13%[38.3 µM]	-3	-11%	-112*	5%
CC(O)C#C[Si](C)(C)c1ccccc1 (stereo not given)	10%	x	x	x	x
N#CCCn1c(=O)cnc2cnc(OCc3ccccc3)nc21	-10%	x	-2%	x	4%
COc1ccc(S(=O)(=O)N2CCC(C(=O)N3CCOCC3)CC2)cc1	4%	2	0%	-100*	x
Cc1ccc(OCC(=O)NCc2cccs2)cc1	30%[38.3 µM]	7	1%	u	0%
CCCn1nnc(NC(=O)c2ccc(Cl)cc2Cl)n1	29%[38.3 µM]	7	-3%	-26	0%
COC(=O)C1=C(C)NC(C)=C([N+](=O)[O-])[C@@H]1c1ccccc1C(F)(F)F	-6%	-2	-2%[0.00818 µM]	x	-16%[0.0915 µM]
CCn1c(=O)cc(SCC(=O)NCc2cccnc2)c2ccccc21	10µM*	u	3%	34	6%
CCCn1nc(NC(=O)c2cccs2)c2cc3cc(OC)ccc3nc21	33%[38.3 µM]	-3	-4%	-90*	14%
COc1ccc(CCn2c(SCC(=O)Nc3cc(C)on3)nc3ccccc3c2=O)cc1OC	-8%[38.3 µM]	-3	0%	2	-17%
